TRb SRC2 PPI – inhibitors of human thyroid hormone receptor beta-SRC2 interaction. P10828. TRbeta-SRC2 peptide binding, fluorescence polarization; receptor liganded with 1 µM T3. Potency, µM (series often up to 106 µM), for the others: at the top dose activity change, negative = inhibition, actives largely listed as inhibitors. 0.065% of 280,000 active;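 note: potency is the fitted concentration of half-maximal effect; plate controls were bound peptide for no effect and peptide without receptor for full effect; nearly all actives have a fitted effect of over 50% in size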
Target sequence (P10828 whole entry, looked up): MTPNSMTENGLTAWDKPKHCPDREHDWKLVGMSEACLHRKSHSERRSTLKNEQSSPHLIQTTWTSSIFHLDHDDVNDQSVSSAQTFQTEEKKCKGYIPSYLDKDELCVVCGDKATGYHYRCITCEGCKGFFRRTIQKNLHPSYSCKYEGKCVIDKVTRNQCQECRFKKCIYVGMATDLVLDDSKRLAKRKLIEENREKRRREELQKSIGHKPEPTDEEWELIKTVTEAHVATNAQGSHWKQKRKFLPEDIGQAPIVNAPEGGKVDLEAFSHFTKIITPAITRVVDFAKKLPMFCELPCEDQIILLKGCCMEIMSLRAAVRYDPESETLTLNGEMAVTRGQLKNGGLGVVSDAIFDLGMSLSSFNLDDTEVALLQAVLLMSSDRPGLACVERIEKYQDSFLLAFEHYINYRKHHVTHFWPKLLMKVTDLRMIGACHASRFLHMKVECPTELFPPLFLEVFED
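Compounds were added to 0.6 uM TRb ligand-binding domain and 20 nM Texas Red-labeled SRC2 peptide in Tris buffer containing 1 uM T3, incubated 5 hr at ambient temperature, then read by fluorescence polarization.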
Tau fluor cs – counter-screen for tau fibril formation inhibitors; tau K18 P301L Alexa594 fluorescence, heparin fibrillization; Potency, µM (top dose mostly 57.7 µM), for inactives: at the top dose activity change, negative = decrease; 0.93% of 280,000 active; note: potency is the fitted concentration of half-maximal effect; nearly all actives have a fitted effect of over 55% in size
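Human K18 P301L tau (15 uM unlabeled plus 0.24 uM Alexa 594-labeled, final) in 100 mM sodium acetate pH 7 was mixed with compound and 20 uM heparin and incubated 6 hr at 37 C.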
Tau fibril ThT – blocks human tau fibril formation measured by thioflavin T | P10636 | recombinant tau K18 P301L, heparin-induced fibrillization, ThT fluorescence | Potency, µM (top dose mostly 57.4 µM), without a hit: at the highest dose activity, negative = inhibition, usual class: inhibitors | 2.1% of 270,000 active; note: potency is the fitted concentration of half-maximal effect; nearly all actives have a fitted effect of over 55% in size
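ThT emission at 510 nm, taken 1 hr after adding 30 uM dye, quantifies aggregates formed when 20 uM heparin acts on human tau K18 P301L for 6 hr at 37 C.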
PNC assembly inh – perinucleolar compartment assembly inhibition; activity change (PNC), negative = inhibition, % at 10 µM; 3.1% of 140,000 active; PC3M PTB-GFP, PNC prevalence imaging, 16 h; active compounds read low; AID 2417;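 active = readout at or below -70, meaning at least 70% loss of cells showing the perinucleolar compartment, a nuclear body marking cancer cells; inconclusive = readout between -30 and a set limit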;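 note: plate controls were DMSO wells for no effect and camptothecin positive control wells for full effect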
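Compounds are pinned in duplicate onto adhered PC3M cells stably expressing GFP-tagged PTB and incubated 16 h at 37 C. Cells are then fixed, nuclei stained with Hoechst, and PNC-positive cells counted.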
TR SRC2 fluor cs – alters Texas Red total fluorescence, flagging assay interference | TRb/SRC2 Texas Red total fluorescence interference | Potency, µM (highest dose often 106 µM), inactives show at the top dose fluorescence change, negative = quenching | 0.29% of 280,000 active; active = well fitted curve in either direction with a large enough effect; inconclusive = small, poorly fitted or top-dose-only effect; note: potency is the fitted concentration of half-maximal effect
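Flags fluorescent or light-absorbing compounds by total fluorescence, S + 2P, at 555 nm excitation and 632 nm emission. Mixture: 20 nM Texas Red SRC2 peptide, 0.6 uM human TRb LBD, 1 uM T3, 5% DMSO; compound exposure 5 h at ambient temperature.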
Tau FP inhib – inhibitors of human tau fibril formation | AID 1468 | P10636 | Potency, µM (highest dose often 57.7 µM), inactives show at the top dose activity, negative = inhibition, usual class: inhibitors | K18 P301L tau heparin fibrillization, Alexa594 FP, 6 h | 0.39% of 280,000 active; note: potency is the fitted concentration of half-maximal effect; nearly all actives have a fitted effect of over 55% in size
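K18 P301L tau (15 uM unlabeled/0.24 uM Alexa 594-labeled, final) + compound + heparin 20 uM final; 100 mM NaOAc pH 7; 6 hr 37 C; ThT 30 uM final added, 1 hr RT; FP ex 555/em 632 nm.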
Numbers without * were called inactive; u = inconclusive; x = no result given; [ ] = remark or other dose. Sampled rows, rich in hits. Any-hit rate of the full collection: about 4.6%. Unless noted, calls come from the whole dose curve; as a rule, active = well fitted curve in the direction sought with a large enough effect; inconclusive = small, poorly fitted or top-dose-only effect, or another doubt; inactive = no such curve, though single readings can be large; an effect the other way counts as inactive or inconclusive. Unless noted, % is set by controls: 0 for no effect and ±100 for the full control effect.

SMILES	TRb SRC2 PPI	Tau fluor cs	Tau fibril ThT	PNC assembly inh	TR SRC2 fluor cs	Tau FP inhib
O=C1N=C(N2CCOCC2)S/C1=C/c1ccc(-c2ccccc2Cl)o1	-21%	-13%	-16%	-15	-4%	1%
COc1ccc2[nH]cc(CCNc3nc(-c4ccc(C(=O)N(C)C)cc4)nc4ccccc34)c2c1	4%	16µM*[quencher]	u	x	-10%	3%
CC1CN(Cc2nc3c(c(=O)n(C)c(=O)n3C)n2CCN2CCOCC2)CC(C)O1 (stereo not given)	-4%	5%	6%	-19	-5%	3%
COc1cc(O)cc(O)c1C(=O)/C=C/c1ccccc1	8%	-19%	u	x	-3%	-6%
CCN(CC)CCCNC(=O)C1c2cc(OC)c(OC)cc2C(=O)N(C)C1c1cccnc1 (stereo not given)	-13%	-4%	0%	x	-1%	-9%
COc1ccc(/C=C/C(=O)CCC(=O)O)cc1	-2%	0%	-12%	x	1%	-4%
COc1cc(CN2CCN(C(=O)CC(C)C)CC2)cc(OC)c1OC	3%	-2%	2%	u	1%	0%
CCc1ccc2oc(-c3ccc(OC)cc3)cc(=Nc3cccc(C(=O)O)c3)c2c1	0%	-20%	u	x	-1%	-10%
COc1cc(N/N=C/c2ccc(N(C)C)cc2)ncn1	1%	u	u	x	-1%	10%
CN(C)S(=O)(=O)c1ccc(C(=O)NCCN2C(=O)S/C(=C\c3cccnc3)C2=O)cc1	-7%	3%	2%	x	-2%	-3%
CCOC(=O)C1(C)C=C(Nc2ccc(O)cc2)C(=O)N1c1ccc(O)cc1 (stereo not given)	5%	u	14µM*	-12	-1%	28µM*
COc1ccccc1N1CCN(C(=O)/C=C/c2ccccc2)CC1	-5%	2%	1%	-100*	-4%	8%
N#C/C(=N\Nc1cccc(C(F)(F)F)c1)C(=O)c1ccsc1	6%	u	14µM*	x	-17%	15%
O=C(O)C(Cc1ccccc1)N1C(=O)/C(=C/c2ccccc2)SC1=S (stereo not given)	2%	0%	u	20	-2%	0%
Cc1cc(C)nc(/N=C(/NC(=O)Nc2ccc(Cl)c(Cl)c2)Nc2cccc(Cl)c2)n1	3%	-8%	-8%	-113*	0%	-1%
CCn1c(SCC(=O)Nc2ccccc2C(=O)OC)nc2ccsc2c1=O	3%	-8%	0%	x	2%	-9%
COc1ccc(Cl)cc1NS(=O)(=O)c1ccc2[nH]c3c(c2c1)CCCC3	4%	8.9µM*[quencher]	1%	x	3%	0%
CCSc1nnc(NC(=O)CSc2nc3c(cc2C#N)CCCC3)s1	1%	u	2.8µM*	61	0%	3%
Cc1ccc(N2C(=O)CC(N3CCN(C)CC3)C2=O)cc1 (stereo not given)	-2%	5%	2%	-100*	-9%	9%
CCCCSc1cnn(-c2ccccc2)c(=O)c1SCCCC	-18%	-9%	u	-81*	5%	-12%
CC1(C(=O)O)NCCc2cc(O)c(O)cc21 (stereo not given)	4%	-16%	20µM*	x	-4%	u
CCc1nnc(NC(=O)CSc2nnc(C)n2CC2CCCO2)s1 (stereo not given)	-18%	-5%	-5%	-3	0%	0%
Oc1c(N=Nc2ccccc2)sc2ccccc12	6%	-23%	2.5µM*	x	-8%	4%
O=[N+]([O-])c1cccc(NC(=S)NCCc2ccccc2)c1	-19%[53 µM]	-4%	0%	43	316µM*[quencher]	-3%
Cc1ccc(NC(=O)c2sc3nc(-c4cccs4)ccc3c2N)cc1F	0%	u	u	x	-3%	-9%
CN=c1scc(C)n1/N=C/c1ccc2c(c1)OCO2	4%	u	11µM*	u	-3%	3%
